Data on 98 compounds can be found in PubChem BioAssay AID1578 (Sanford-Burnham Center for Chemical Genomics, 2009).

About 3,000 (1%) of roughly 290,000 compounds were called active. No stated cut-off is given here; in the data, active means inhibition mostly above about 36% (no sharp cut-off); inactive means mostly below about 34%. This excerpt belongs to a sample that is enriched for actives.

By inhibition is commonly meant the change of the read-out against control, counted positive when it falls.

This test can be described thus: NOD1 signaling inhibitors, primary screen, cell-based, luminescence, uHTS (AID 1578).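 Further: HEK-293T reporter cells stimulated with the NOD1 agonist gamma-tri-DAP.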 The following applies: NOD1-driven NF-kB luciferase reporter cells, at 4 µM, active compounds read high.
Consider `O=C(c1ccco1)N1CCN(C(=O)c2cc3c(s2)-c2ccccc2OC3)CC1`, for which the inhibition was -13% (inactive).

Turning to `Cc1ccccc1OCc1nc2ccccc2c(=O)n1/N=C/c1ccco1`, the inhibition was 31.5% (inactive).

Turning to `O=C(CN(Cc1ccc(Br)cc1)S(=O)(=O)c1ccccc1)NCc1cccnc1`, the inhibition was 14.5% (inactive).

Consider `Cc1cccc(NC(=S)N=Nc2c(O)[nH]c3ccccc23)c1`, for which the inhibition is -18.3% (inactive).

For the compound `COC(=O)Nc1nc(-c2ccc(F)cc2)c(C)s1`, the inhibition is -56.3% (inactive).

For `C=CCN(CC=C)C(=S)NC(=O)c1ccc(OC)c(Br)c1`, the inhibition is 30.4% (inactive).

`CCc1ccc(NC(=O)COc2cccc(-n3cnnn3)c2)cc1`: the inhibition was 4.3% (inactive).

For the compound `O=C(O)CCCCCNCc1ccncc1`, the inhibition is -8% (inactive).

As to `CCOc1ccc(/C(O)=C2/C(=O)C(=O)N(c3ncccn3)C2c2ccccc2)cc1` (stereo not drawn), the inhibition is 91.5% (active).

`CSCCC(NC(=O)OCc1ccccc1)C(=O)NCc1cccnc1` (stereo not drawn): the inhibition was -10.2% (inactive).

Turning to `Cc1cccc(NC(=O)c2ccc(C(=O)Nc3cccc(C)c3)nc2)c1`, the inhibition was 62.8% (active).

Turning to `O=C(CCl)N(C/C=C/c1ccccc1)c1ccc2c(c1)OCCO2`, the inhibition is 54.1% (active).

For `O=C(Nc1ccc(C(=O)O)cc1)Nc1cccc([N+](=O)[O-])c1`, the inhibition is -12.4% (inactive).

For the compound `CC(C)N1CCC(N2CCN(Cc3nc4ccccc4s3)CC2CCO)CC1` (stereo not drawn), the inhibition is -1.8% (inactive).

Take `COc1ccc(CC(=O)OCC(=O)NCCc2ccccc2)cc1OC`: the inhibition is -25.2% (inactive).

For the compound `CC(C1CC1)N(Cc1ccccc1)C(=O)NC(=O)c1ccc(F)cc1` (stereo not drawn), the inhibition is -23.2% (inactive).

For `O=C(N/N=C/c1cccs1)c1cc(-c2ccncc2)nc2ccccc12`, the inhibition was 4.8% (inactive).

Take `Cc1ccc(S(=O)(=O)CNC(=O)c2ccccc2)cc1`: the inhibition is -6.8% (inactive).

`Cn1cc(CNCc2ccc(OC(F)(F)F)cc2)c(-c2ccc3c(c2)OCCO3)n1`: the inhibition was 75.4% (active).

As to `COc1ccc(-c2csc(N3CCC(c4ccccc4)C3)n2)cc1` (stereo not drawn), the inhibition is 26.8% (inactive).

`Cc1cc(=O)[nH]c(SCC(=O)Nc2ccc(F)cc2)c1C#N`: the inhibition is -21.3% (inactive).

For the compound `CCOC(=O)c1c(C)nc2sc(C(N)=O)c(N)c2c1-c1ccccc1`, the inhibition is 31% (inactive).

Consider `Cc1ccc(C(=O)N2CCc3ccccc32)o1`, for which the inhibition is -15.8% (inactive).

With `CCOC(=O)C1=C(COC(=O)/C=C/c2ccccc2Cl)NC(=O)NC1C` (stereo not drawn), the inhibition is -17.4% (inactive).

With `Cc1oc(-c2ccccc2Cl)nc1CSCC(=O)O`, the inhibition was -4.9% (inactive).

Take `CCN(CC)S(=O)(=O)c1ccc(S(=O)(=O)Nc2ccc(C(=O)N3CCCC3)cc2)cc1`: the inhibition is -2.4% (inactive).

Consider `Cc1nn(-c2nc3ccccc3[nH]2)c(N)c1-c1ccccc1`, for which the inhibition was -44.1% (inactive).

In the case of `Fc1ccc2c(c1)C(c1ccncc1)=NNC(c1ccccc1)=N2`, the inhibition is 16% (inactive).

Take `CCOc1ccc(C(=O)COC(C)=O)cc1`: the inhibition was 3.9% (inactive).

As to `Cc1cc(OCCCn2ccnc2)cc(C)c1Cl`, the inhibition is 7.6% (inactive).

Turning to `O=c1c2c3c(sc2nc2n1CCC2)CCCCC3`, the inhibition is -41% (inactive).

`O=C(O)CSc1nnc(CSc2nc3ccccc3s2)n1-c1ccccc1`: the inhibition is -26.6% (inactive).

As to `O=C(OCCN1CCCCC1)c1cccc(F)c1`, the inhibition was -21.9% (inactive).

For the compound `CC1(C)Cc2ccccc2-c2nc3n(c(=O)c21)CCS3`, the inhibition was -12.8% (inactive).

`CCCCC(CC)C(=O)Nc1cc(=O)[nH]c2nc3ccccc3n12` (stereo not drawn): the inhibition was -1.4% (inactive).

Consider `Cc1cc(NC(=O)c2ccccc2F)n(-c2nc3ccccc3[nH]2)n1`, for which the inhibition was -8.4% (inactive).

Consider `CCc1cccc2c(C(=O)COC(=O)c3c(C)noc3C)c[nH]c12`, for which the inhibition was 92.9% (active).

Regarding `Cc1ccc(C(=O)Nc2sc(C)c(C)c2C(=O)c2ccccc2)cc1`, the inhibition is -9.8% (inactive).

Turning to `CC(C)Cc1ccc(C(C)C(=N)N)cc1` (stereo not drawn), the inhibition was 43% (active).

Consider `Oc1c(Br)cc(Br)cc1C=NCc1ccccc1`, for which the inhibition is -5.4% (inactive).

With `COc1cc(Br)c(/C=C/c2ccc3cccc(O)c3n2)cc1OC`, the inhibition is 11.8% (inactive).

With `Cc1sc2nc[nH]c(=S)c2c1-c1ccccc1`, the inhibition was 99.2% (active).

As for `O=[N+]([O-])c1cc(S(=O)(=O)C(F)(F)F)ccc1Sc1nc2ccccc2[nH]1`, the inhibition is 46.1% (inactive).

For the compound `COc1ccc(N2CC(C(=O)N3CCN(C)CC3)CC2=O)cc1` (stereo not drawn), the inhibition was 3.9% (inactive).

`COc1ccc(CCNC(=O)C/C(C)=N/NC(=O)c2ccc(N)cc2)cc1OC`: the inhibition was -10.1% (inactive).

As for `CCCc1nnc(NC(=O)CCC(=O)NC2CCCc3ccccc32)s1` (stereo not drawn), the inhibition is 89.6% (active).

In the case of `Cc1cc(NC(=O)CSc2cn(CCNC(=O)c3ccccc3)c3ccccc23)no1`, the inhibition is 11.3% (inactive).

As for `COc1cc(/C=C(\C#N)c2nc3ccccc3[nH]2)cc(OC)c1O`, the inhibition is 6.4% (inactive).

As to `CCOC(=O)c1c(C)[n+]([O-])c2ccc3c(non3O)c12`, the inhibition was -24.8% (inactive).

Turning to `CC(=O)n1cc(Nc2ccc([N+](=O)[O-])cc2)c2ccccc21`, the inhibition was -18% (inactive).

As for `COc1ccccc1NC(=O)Cc1coc2cc(C)ccc12`, the inhibition was -17.5% (inactive).

For `COc1ccc(C=O)cc1Cn1ccnc1`, the inhibition is -23% (inactive).

Consider `COC(=O)c1c(NC(=O)COC(=O)CNC(=O)c2ccco2)sc(C)c1C`, for which the inhibition is -14.8% (inactive).

Regarding `CN(C)C=NC(=O)c1cc(C(=O)c2ccc(Cl)cc2)c[nH]1`, the inhibition was 38.4% (inactive).

On to `CCOC(=O)N1CCN(S(=O)(=O)N2CCCC(C(=O)NCc3ccc(F)cc3)C2)CC1` (stereo not drawn), for which the inhibition is 3.3% (inactive).

For `CCN(C(=O)c1c(-c2ccccc2Cl)noc1C)C1CCCCC1`, the inhibition was -10.1% (inactive).

Take `CCOCCCNC(=S)N1CCN(CC)CC1`: the inhibition is -22.2% (inactive).

For the compound `O=C(c1cnsn1)N1CCC(CO)(Cc2ccc(Cl)cc2)CC1`, the inhibition was -10.4% (inactive).

On to `Cc1cccc(C)c1NC(=O)c1ccc(-c2ccc(Cl)cc2Cl)o1`, for which the inhibition was 73.6% (active).

In the case of `Cc1cccc(-n2ncc3c(N4CCCC4)ncnc32)c1`, the inhibition was -40.5% (inactive).

For the compound `CCOC(=O)c1c(C)[nH]c(C)c1C(=O)CSc1nc2ccccc2c(=O)n1-c1ccc(F)cc1`, the inhibition is -19.8% (inactive).

On to `N#Cc1ccc(Oc2ccc(-c3nc4ccccc4nc3-c3ccccc3)cc2)cc1C#N`, for which the inhibition was 3.3% (inactive).

On to `Cn1cnc([N+](=O)[O-])c1Sc1nnc(-c2cccnc2)n1C`, for which the inhibition was -5.6% (inactive).

With `Cc1cc(C)cc(NS(=O)(=O)c2ccc3[nH]cc(C(=O)N4CCc5ccccc54)c(=O)c3c2)c1`, the inhibition was 3.5% (inactive).

As for `Cc1ccc(C)c(NC(=O)C2CCCN(S(=O)(=O)c3c(C)noc3/C=C/N(C)C)C2)c1` (stereo not drawn), the inhibition is -11.5% (inactive).

Regarding `CCOc1ccc(N/C(N)=N/c2nc(C)cc(C)n2)cc1`, the inhibition was -34.6% (inactive).

Regarding `COc1ccc(-c2csc(/C(C#N)=C\c3ccc(O)c([N+](=O)[O-])c3)n2)cc1OC`, the inhibition is 78.3% (active).

Turning to `CC(c1ccco1)N(C(=O)C12CC3(C)CC(C)(CC(C)(C3)C1)C2)c1ccccn1` (stereo not drawn), the inhibition was -2% (inactive).

With `Cc1ccc(-c2nc3ccc(Cl)cc3c(=O)n2O)cc1`, the inhibition was 1.3% (inactive).

On to `O=C1N/C(=N\N=C\c2cccnc2)SC1Cc1ccc(SC(F)F)cc1` (stereo not drawn), for which the inhibition was 106% (active).

With `COC(=O)c1cn(-c2ccccc2)nc1-c1ccccc1`, the inhibition is -4.9% (inactive).

As to `CCCN(CCC)C(=O)c1c(NC(=O)CC)sc2c1CCCCC2`, the inhibition is 50.3% (active).

On to `CN(C)S(=O)(=O)N1CCC(Oc2cccc(C(=O)NC3CCOC3)c2)CC1` (stereo not drawn), for which the inhibition was -17.9% (inactive).

`O=C(C1=NN[C@@H]2C(=O)N(c3ccccc3C(F)(F)F)C(=O)[C@H]12)c1ccc2ccccc2n1`: the inhibition is -11.3% (inactive).

Consider `COc1ccc(-c2nnc(-c3cccnc3)o2)cc1OC`, for which the inhibition was -21.1% (inactive).

Regarding `COc1cc(/C=N/NC(=O)c2ccncc2)ccc1OC(=O)c1ccco1`, the inhibition was 29.2% (inactive).

Turning to `O=[N+]([O-])c1ccc(O)c(-c2nc(-c3ccccc3)c(-c3cccs3)[nH]2)c1`, the inhibition is 80.7% (active).

In the case of `O=S(=O)(c1cccs1)N1CN(Cc2ccc(F)cc2)c2nc3ccccc3nc21`, the inhibition was 6.3% (inactive).

Consider `Cc1cc(OCC(=O)N(C(C)C)C(C)C)ccc1Cl`, for which the inhibition was -6.4% (inactive).

Consider `CCn1c(C)cc(/C=C2\NC(=O)N(CC(=O)Nc3cccc(C)c3)C2=O)c1C`, for which the inhibition was 9.5% (inactive).

On to `O=C(CNS(=O)(=O)c1cccc2nsnc12)NC1CCCCC1`, for which the inhibition is -5.2% (inactive).

As to `Cc1ccc(OCCCC(=O)NCc2ccco2)c(C)c1`, the inhibition is -28.1% (inactive).

`Cc1ccc(C(=O)CC(=O)c2ccccc2)cc1`: the inhibition is -42.7% (inactive).

`CC(C)(C)c1ccc(C(=O)N2CCCN(c3ccc([N+](=O)[O-])cn3)CC2)cc1`: the inhibition is -3.4% (inactive).

As for `COCCNC(=O)/C(C#N)=C/C=C/c1ccccc1[N+](=O)[O-]`, the inhibition is 76.2% (active).

Turning to `O=c1c2c([nH]c3ccccc13)C(=C1CCCC1)CC2`, the inhibition is 2.8% (inactive).

In the case of `CCOC(=O)N1CCN(C(=O)c2ccc(Cn3c(=S)[nH]c4cc(C(=O)OC)ccc4c3=O)cc2)CC1`, the inhibition was -11% (inactive).

On to `CCOC(CNc1cc(C)nc2c(-c3ccccc3OC)c(C)nn12)OCC`, for which the inhibition was -6.1% (inactive).

As to `CCN(CC)c1ccc(N=Cc2ccc([N+](=O)[O-])o2)cc1`, the inhibition is -31.4% (inactive).

Turning to `COc1ccc(Cl)cc1NC(=O)CCc1nnc2ccc(N3CCN(C)CC3)nn12`, the inhibition is 58% (active).

Regarding `O=C(N/N=C/c1ccc(OC(F)F)cc1)c1ccc(CSc2nc3ccccc3[nH]2)cc1`, the inhibition is -27.9% (inactive).

On to `COC(=O)c1ccc(NC(=O)c2ccccc2NS(C)(=O)=O)cc1`, for which the inhibition is -12% (inactive).

In the case of `COc1ccc(C(=O)Nc2cc(C)nn2-c2nc3ccccc3[nH]2)c(OC)c1`, the inhibition is 98.7% (active).

For the compound `CCCCCCCCOC(=O)C(NC(=O)CCC(=O)Nc1ccc(S(N)(=O)=O)cc1)C(O)c1ccccc1` (stereo not drawn), the inhibition was -2.4% (inactive).

`COc1ccc(CNCc2ccc(F)cc2)c(OC)c1`: the inhibition was -19.8% (inactive).

Take `COc1ccc(C(=O)NCCOC(C)C)cc1OC1CCN(C(C)=O)CC1`: the inhibition was -13.7% (inactive).

Consider `COc1cccc2sc(/N=C/N(C)C)nc12`, for which the inhibition was 4.3% (inactive).

`O=C(N/N=C/c1ccc(O)cc1O)c1ccc(NC(=O)C2CCCCC2)cc1`: the inhibition was -73.3% (inactive).
